{"source": "PubChem BioAssay AID590", "about": "(National Center for Advancing Translational Sciences (NCATS), 2007)", "note": "Hit rate of the full screen: of about 59,000 compounds, about 6,500 (11%) were called active. Not shown: some 15% with an inconclusive outcome. No stated cut-off is given here; in the data, active means max dye-equivalent concentration above about 10 nM; inconclusive means mostly about 1.1 nM to 9.6 nM; inactive means weaker than that. Only a selection was taken, and actives are over-represented in it overall."}
{"assay": "qHTS Assay for Spectroscopic Profiling in A350 Spectral Region", "conditions": "Compound autofluorescence, 340/450 nm, Alexa 350 dye-equivalents; hits give high values", "description": "NIH Molecular Libraries Screening Centers Network [MLSCN]\nNIH Chemical Genomics Center [NCGC]\nOccasionally, the artifactual effect may originate from the compounds own spectral or other biophysical properties which generally tend to track its assay concentration. Pre-screening/profiling the library with respect to the compounds spectral properties should help one exclude false positives early on. While the most informative fluorescent profiling data set is obtained by performing a full excitation and emission scan of each well by using a monochromator-based plate reader, such an approach is practical only on a very limited scale as scanning each well requires long time. An alternative approach, applied here, is to perform plate reader scans using selected excitation and emission wavelength pairs to generate a multidimensional relational database that correlates compound concentration and the respective relative fluorescence intensity at a given wavelength set. A standard curve of Alexa 350 (A 350) present on each plate as six-point concentration series, was used to compute a normalized fluorescence response, termed dye-equivalent concentration, for each compound at each concentration.\nNCGC Assay Protocol Summary:\n100 mM Tris buffer, pH 8.0\nThe wells in columns 1 through 4 of a Kalypsys polypropylene 1536-well compound plate were filled with standard solutions of fluorophore corresponding to the spectral region of interest. Solutions of A 350 were placed in the following wells: I1, J1: 3 mM, I2, J2: 300 uM, I3, J3: 30 uM, I4, J4: zero (DMSO), K1, L1: 3 uM, K2, L2: […], K3, L3: 300 nM, K4, L4: zero (DMSO).\nSix uL of buffer were dispensed to 1536-well Greiner black plates. Compounds and dye standards (23 nL) were transferred via Kalypsys PinTool. The plates were incubated for 15 min at room temperature, and then read on ViewLux (Perkin-Elmer) High-throughput CCD imager using 340 nm and 450 nm excitation and emission filter set.\nKeywords: NIH Roadmap, MLSCN, MLI, MLSMR, qHTS, NCGC, A350, A-350, Fluorescent Profiling."}
{"compound": "CCOC(=O)CSc1nncc2ccc(OC)c(OC)c12", "max dye-equivalent concentration": "inactive"}
{"compound": "COc1ccc(COC(=O)c2n[nH]c3ccccc23)cc1F", "max dye-equivalent concentration": "inactive"}
{"compound": "COc1ccc(CCNC(=O)CSc2nc(C)nc3c2oc2ccccc23)cc1OC", "max dye-equivalent concentration": "inactive"}
{"compound": "COc1cc(-c2nn3c(-c4cccc(C)c4)nnc3s2)cc(OC)c1OC", "max dye-equivalent concentration": "2600 nM (active)"}
{"compound": "CCOC(=O)c1cc2sccc2n1Cc1ccc(C#N)cc1", "max dye-equivalent concentration": "inactive"}
{"compound": "COc1ccc(-n2c(C)nc3c(cnn3-c3ccccc3)c2=O)cc1", "max dye-equivalent concentration": "inactive"}
{"compound": "CCN1CCN(c2ncnc3c2oc2nc(C)c4c(c23)CC(C)(C)OC4)CC1", "max dye-equivalent concentration": "inactive"}
{"compound": "CN(C(=O)COc1ccccc1)c1nnc(-c2ccncc2)s1", "max dye-equivalent concentration": "inactive"}
{"compound": "COc1ccc(C2OC(=O)CC2C(=O)NC(C)C)cc1", "note": "(configuration not stated)", "max dye-equivalent concentration": "inactive"}
{"compound": "O=C(COc1ccc(F)cc1)N(CC1=CCS(=O)(=O)C1)c1ccccc1", "max dye-equivalent concentration": "inactive"}
{"compound": "COc1ccc(-c2c3c(=O)n(C)c(=O)n(C)c3cn2NC(C)=O)cc1", "max dye-equivalent concentration": "2600 nM (active)"}
{"compound": "c1ccc(-c2cc(-c3nnc4sc(-c5ccccn5)nn34)[nH]n2)cc1", "max dye-equivalent concentration": "inactive"}
{"compound": "CC(C)c1nc(N2CCOCC2)c(C#N)c2c1COC(C)(C)C2", "max dye-equivalent concentration": "150 nM (active)"}
{"compound": "c1ccc2sc(SCCSc3nc4ccccc4s3)nc2c1", "max dye-equivalent concentration": "inactive"}
{"compound": "CCOC(=O)CNC(=O)c1nn(-c2cccc(OC)c2)c(=O)c2ccccc12", "max dye-equivalent concentration": "inactive"}
{"compound": "CCOc1ccccc1C(=O)NCc1ccco1", "max dye-equivalent concentration": "inactive"}
{"compound": "CC(C)c1ccc(N2CC(C(=O)Nc3nccs3)CC2=O)cc1", "note": "(configuration not stated)", "max dye-equivalent concentration": "inactive"}
{"compound": "Cn1cc(-c2nc3cnc(N4CCNCC4)nc3n(CCc3ccccc3)c2=O)c2ccccc21", "max dye-equivalent concentration": "inactive"}
{"compound": "CCCn1c(C(O)c2cc(OC)ccc2OC)nc2ccccc21", "note": "(configuration not stated)", "max dye-equivalent concentration": "inactive"}
{"compound": "CC(Oc1ccc(Cl)cc1)C(=O)Nc1ncccn1", "note": "(configuration not stated)", "max dye-equivalent concentration": "inactive"}
{"compound": "CCOC(=O)c1c(C)n(C)c2ccc(OC)c(NC(=O)CN3CCC4(CC3)OCCO4)c12", "max dye-equivalent concentration": "inactive"}
{"compound": "COc1ccc(CC(=O)Nc2nc3n(n2)C(c2ccccc2)CC(=O)N3)cc1OC", "note": "(configuration not stated)", "max dye-equivalent concentration": "inactive"}
{"compound": "Cc1cc(C)cc(NC(=O)C2CCN(c3nc(C)cc(C)n3)CC2)c1", "max dye-equivalent concentration": "inactive"}
{"compound": "CCCCCC(=O)Nc1ccc2oc(-c3ccncc3)nc2c1", "max dye-equivalent concentration": "29 nM (active)"}
{"compound": "O=C(NCc1ccco1)c1cc(-c2cccnc2)nc2ccc(Cl)cc12", "max dye-equivalent concentration": "inactive"}
{"compound": "Cc1cc(C)c(C#N)c(SCc2ccccc2C(=O)O)n1", "max dye-equivalent concentration": "13 nM (active)"}
{"compound": "CC(=O)c1c(C)n(-c2ccc(N(C)C)cc2)c2ccc(OCC(N)=O)cc12", "max dye-equivalent concentration": "inactive"}
{"compound": "CCC(CC)C(=O)Nc1cccc(C(=O)N2CCCC2)c1", "max dye-equivalent concentration": "inactive"}
{"compound": "COc1ccc(OC)c2c(N)c(C#N)c(C(F)(F)C(F)(F)F)nc12", "max dye-equivalent concentration": "150 nM (active)"}
{"compound": "C[C@H]1O[C@@H](CC(=O)O)Cc2c1c(O)c1c(O)cc(-c3cc(=O)c4c(=O)c5c(c(=O)c=4c3=O)C[C@H](CC(=O)O)O[C@@H]5C)c(O)c1c2O", "max dye-equivalent concentration": "inactive"}
{"compound": "CCOc1ccc2nc(NCCNS(=O)(=O)c3ccccc3)c(C#N)cc2c1", "max dye-equivalent concentration": "86 nM (active)"}
{"compound": "COc1ccc(N2CCN(C(=O)CSc3ncnc4c3cnn4-c3ccc(OC)cc3)CC2)cc1", "max dye-equivalent concentration": "inactive"}
{"compound": "CCNc1nc(N)nc(Oc2ccc(OCC)nn2)n1", "max dye-equivalent concentration": "inactive"}
{"compound": "CCC(=O)N(Cc1cc2cc(OC)ccc2[nH]c1=O)c1ccccc1C", "max dye-equivalent concentration": "170 nM (active)"}
{"compound": "CCCNS(=O)(=O)c1ccc(CCC(=O)NCc2cccnc2)cc1", "max dye-equivalent concentration": "inactive"}
{"compound": "Cc1ccc(S(=O)(=O)C(C#N)c2nc3ccccc3nc2N2CCCC2)cc1C", "note": "(configuration not stated)", "max dye-equivalent concentration": "190 nM (active)"}
{"compound": "CCCCNC(=O)c1ccccc1NC(=O)c1ccccc1N(C)S(C)(=O)=O", "max dye-equivalent concentration": "inactive"}
{"compound": "CCOc1ccc(N=C2SC(C(=O)O)CC(=O)N2C)cc1", "note": "(configuration not stated)", "max dye-equivalent concentration": "inactive"}
{"compound": "COc1ccc(OCC(=O)OCC(=O)Nc2ccc(S(=O)(=O)N3CCCCC3)cc2)cc1", "max dye-equivalent concentration": "inactive"}
{"compound": "COc1ccccc1Cn1c(=S)[nH]c2cc(C(=O)N3CCN(C)CC3)ccc2c1=O", "max dye-equivalent concentration": "inactive"}
{"compound": "CC(=O)N1CCN(CCN=CC2=C(O)CC(C)(C)CC2=O)CC1", "max dye-equivalent concentration": "inactive"}
{"compound": "CCOC(=O)c1oc2ccccc2c1NC(=O)c1cccs1", "max dye-equivalent concentration": "21 nM (active)"}
{"compound": "O=C(NCc1ccc2c(c1)OCO2)c1ccc2c(c1)C(=O)N(CC1CCCO1)C2=O", "note": "(configuration not stated)", "max dye-equivalent concentration": "inactive"}
{"compound": "CCOC(=O)CSc1nnc(CNC(=O)c2ccco2)n1-c1ccc(F)cc1", "max dye-equivalent concentration": "inactive"}
{"compound": "N#Cc1c2c(c(N3CCN(CCO)CC3)n3c1nc1ccccc13)CCCC2", "max dye-equivalent concentration": "23 nM (active)"}
{"compound": "CC1(C)CC(=O)c2sc(N)nc2C1", "max dye-equivalent concentration": "inactive"}
{"compound": "CCCCN(CCCC)C(=O)CCS(=O)(=O)c1ccc2c(c1)n(C)c(=O)c(=O)n2C", "max dye-equivalent concentration": "inactive"}
{"compound": "O=C(c1csnn1)N1CCC[C@@]2(CCN(c3cccc(-c4ccccc4)c3)C2)C1", "max dye-equivalent concentration": "inactive"}
{"compound": "CCCCC(=O)Nc1cc(C)c2c(=O)oc3ccccc3c2n1", "max dye-equivalent concentration": "inactive"}
{"compound": "CCOc1cc(N2CCOCC2)c(OCC)cc1NC(=O)COc1cccc2cccnc12", "max dye-equivalent concentration": "19 nM (active)"}
{"compound": "COCCCNC(=O)CCc1nc2cccnc2n1Cc1ccc(OC)cc1", "max dye-equivalent concentration": "inactive"}
{"compound": "C[N+](C)(CCCCCC[N+](C)(C)CCCN1C(=O)c2cccc3cccc(c23)C1=O)CCCN1C(=O)c2cccc3cccc(c23)C1=O", "max dye-equivalent concentration": "260 nM (active)"}
{"compound": "CCOC(=O)c1c(C)[nH]c(C(=O)NCc2ccccc2OC)c1C", "max dye-equivalent concentration": "inactive"}
{"compound": "O=C(Nc1cccc(-c2nnc(-c3ccccc3)o2)c1)C1CCCO1", "note": "(configuration not stated)", "max dye-equivalent concentration": "inactive"}
{"compound": "O=C(O)c1ccc(-n2cccc2)cc1O", "max dye-equivalent concentration": "inactive"}
{"compound": "Cc1ccc(NC(=O)N2CCC(C(=O)NCc3ccc(F)cc3)CC2)cc1", "max dye-equivalent concentration": "inactive"}
{"compound": "COc1ccc(S(=O)(=O)N2CCN(C(=O)c3cccs3)CC2)cc1OC", "max dye-equivalent concentration": "3700 nM (active)"}
{"compound": "O=C(Cn1nnc(-c2ccc3c(c2)OCO3)n1)NCc1ccco1", "max dye-equivalent concentration": "inactive"}
{"compound": "CSc1nnc(-c2ccncc2)n1CCCN1CCCC1=O", "max dye-equivalent concentration": "inactive"}
{"compound": "Cc1ccc(N2CCN(S(=O)(=O)N(C)C)CC2)cc1Cl", "max dye-equivalent concentration": "inactive"}
{"compound": "CC(C)C(C(=O)NC1CCCCC1)N(CC1CCCO1)C(=O)CNS(=O)(=O)c1ccc(F)cc1", "note": "(configuration not stated)", "max dye-equivalent concentration": "inactive"}
{"compound": "COc1ccccc1N1CCN(C(=O)c2ccc(S(=O)(=O)N3CCCCC3)cc2)CC1", "max dye-equivalent concentration": "inactive"}
{"compound": "COc1ccc(CNC(=O)c2cc3c(=O)n4ccccc4nc3n(CC3CCCO3)c2=N)cc1", "note": "(configuration not stated)", "max dye-equivalent concentration": "290 nM (active)"}
{"compound": "COc1ccccc1NC(=O)C1=C(C)Nc2nnnn2C1c1cccc(Br)c1", "note": "(configuration not stated)", "max dye-equivalent concentration": "inactive"}
{"compound": "COc1ccc(C(=O)NC(=O)CSc2nnc(-c3ccco3)n2-c2ccccc2)cc1", "max dye-equivalent concentration": "inactive"}
{"compound": "O=C(NCc1ccccn1)c1cc2ccccc2oc1=O", "max dye-equivalent concentration": "21 nM (active)"}
{"compound": "O=C(OC1CCOC1=O)c1ccc(-c2nc3ccccc3s2)s1", "note": "(configuration not stated)", "max dye-equivalent concentration": "1100 nM (active)"}
{"compound": "Cc1cnc(CNc2cc(-c3c(C)noc3C)ncn2)cn1", "max dye-equivalent concentration": "22 nM (active)"}
{"compound": "O/N=C(\\c1ccc2c(c1)OCCO2)C1CCCCC1", "max dye-equivalent concentration": "inactive"}
{"compound": "O=c1[nH]c(=O)n([C@H]2C[C@H](O)[C@H](CO)O2)cc1Br", "max dye-equivalent concentration": "inactive"}
{"compound": "CCOC(=O)c1cc(C)sc1NC(=O)C1CCC1", "max dye-equivalent concentration": "inactive"}
{"compound": "C/C(Cl)=C\\Cn1c(Nc2cccc(C)c2)nc2c1c(=O)n(C)c(=O)n2C", "max dye-equivalent concentration": "inactive"}
